In the library only some 4.9% were active in any assay of this set; here they are far more common.
Calb FLC – C. albicans growth modulation with fluconazole; 0.57% of 300,000 active; AID 1979; C. albicans CaCi-2 (fluconazole-resistant clinical isolate) + fluconazole, Alamar Blue growth, 48 h; growth inhibition, % (no concentration beside the values);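 active = growth inhibition above about 58% in most replicates, limit read from the data, passing the limit was not always enough; inconclusive = exactly half the replicates above a set limit; inactive = most replicates below a set limit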;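 note: all wells also contain fluconazole at 8 µg/ml as a sub-toxic cotreatment; 0% = median of DMSO wells and 100% = median of geldanamycin control wells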
PP5 inh – PP5 (human) phosphatase inhibition; P53041; purified PP5c, OMFP substrate fluorescence; inhibition, % at 6.7 µM; 0.18% of 320,000 active; AID 1987;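 active = inhibition above the campaign's mean inhibition across all tested compounds plus 3 SD, cut at about 9.5% in these data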;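 note: 0% = DMSO only and 100% = 100 µM cantharidin control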
CSC inhib – cancer stem cell inhibition; cancer stem cell-like cells viability, luminescence; inhibition, % at 7.5 µM; 1.1% of 300,000 active; in the data active = inhibition above about 75%; inconclusive = no clear call, values can overlap the other calls; tested in HMLE shEcad cells
PP1 counter – counter-screen for PP5 inhibitors: inhibitors of human PP1-alpha | inhibition, % at 6.7 µM | purified PP1alpha, OMFP fluorescence | 0.9% of 320,000 active | P62136;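 active = inhibition above the mean inhibition of all tested compounds plus 3 SD, computed separately for each screening campaign, cut at about 15% in these data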
Target sequence (P62136 whole entry, looked up): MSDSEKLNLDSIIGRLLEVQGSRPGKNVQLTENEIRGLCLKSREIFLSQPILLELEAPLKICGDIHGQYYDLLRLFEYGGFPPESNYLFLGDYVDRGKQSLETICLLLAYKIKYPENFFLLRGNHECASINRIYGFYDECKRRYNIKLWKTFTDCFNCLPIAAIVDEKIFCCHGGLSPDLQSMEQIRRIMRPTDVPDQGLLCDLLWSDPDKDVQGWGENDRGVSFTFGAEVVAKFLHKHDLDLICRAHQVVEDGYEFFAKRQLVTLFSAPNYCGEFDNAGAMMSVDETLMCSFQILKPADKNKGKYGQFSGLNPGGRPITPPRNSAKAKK
Mdm2-MdmX inh – inhibitors of human Mdm2/MdmX interaction. O15151+Q00987. SaOS-2 split-luciferase Mdm2/MdmX complementation, luminescence. inhibition, % at 8 µM. 3% of 330,000 active. AID 485346;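 active = inhibition of at least 50% at 8 µM in the primary screen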
Beta apoptosis – blocks beta cell apoptosis. INS-1E cytokine-induced death, ATP luminescence, 48 h; percent of positive-control rescue, neutral wells zero. protection from apoptosis, % (concentration not given with the values). 0.8% of 300,000 active. AID 435005;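 active = Every replicate reaches about 75%, or at least half do and their mean reaches it too, limit read from the data; inconclusive = At least half of replicates reach the limit but their mean does not; inactive = Under half of replicates reach the limit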;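 note: 0% = cytokine-treated negative control wells and 100% = positive control rescue; higher means more ATP so stronger rescue from cytokine killing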
Mdm2 MdmX conf – confirmation of human Mdm2/MdmX interaction inhibitors; inhibition, % at 8 µM; Mdm2-MdmX binding, luminescent assay; 55% of 10,000 active; shares compounds with Mdm2-MdmX inh; in the data active = inhibition above about 40%
FLuc counter – inhibits full-length luciferase, flagging false Mdm2/MdmX hits; 77% of 6,200 active; shares compounds with Mdm2-MdmX inh; AID 504607; SaOS-2 full-length luciferase counterscreen, luminescence; inhibition, % at 8 µM;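 active = mean inhibition at 8 µM reaching about 37%, which flags the compound as non-specific, limit read from the data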;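 note: p53-null SaOS-2 cells with luciferase driven by a doxycycline-inducible promoter; compound on cells about two nights before reading with doxycycline added after day one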
Numbers without * were called inactive; ? = inconclusive; nt = not tested or not shown.

SMILES | Calb FLC | PP5 inh | CSC inhib | PP1 counter | Mdm2-MdmX inh | Beta apoptosis | Mdm2 MdmX conf | others
Cc1ccc(Sc2c(CO)c(-c3ccccc3)nn2C)cc1 | -2.1 | 1.1 | -4.4 | 1.3 | 50.8* | 33.6 | 47.0* | FLuc counter=91.8*
Cc1cccc(-n2ncc3c2CCCC3NC(=O)CN2CCOC2=O)c1C (stereo not drawn) | -26.4 | -0.3 | -2.9 | -3.4 | 10.2 | -3.4 | nt
Cc1cc(-c2nnco2)c(C)n1-c1ccc(F)cc1 | -7.1 | -0.7 | 4.7 | -1.7 | 17.7 | -4.8 | nt
O=C(CN1C(=O)COc2ccc(S(=O)(=O)N3CCCCC3)cc21)NCc1ccccc1Cl | 1.6 | 2.5 | -18.9 | -0.3 | 7.0 | 5.7 | nt
COc1ccc(-n2c(SCCC#N)nnc2-c2cc(Cl)ccc2OC)cc1Cl | 19.8 | 3.6 | 66.8 | -0.5 | 53.9* | 0.3 | 64.5* | FLuc counter=50.9*
COc1ccc(C)cc1S(=O)(=O)N(C)CC(=O)N1CCN(c2ccccc2)CC1 | -3.6 | 3.0 | -17.1 | -4.2 | 14.2 | -6.3 | nt
Cc1ncc(C[n+]2csc(CCOC(=O)CC34CC5CC(CC(C5)C3)C4)c2C)c(N)n1 | -7.2 | 0.1 | 38.9 | 0.7 | -27.3 | 0.8 | nt
COc1cccc(O)c1CN1CCC(C(=O)Nc2ccc(-c3cccc(C)c3)cc2)CC1 | -7.4 | 1.2 | 101.1* | 14.2 | 80.9* | nt | 40.5* | FLuc counter=90.4*
COc1cc(C(CCN2CCCC2)c2c(OC)cc(OC)c3c(-c4ccccc4)cc(=O)oc23)cc(OC)c1OC (stereo not drawn) | -14.6 | 2.1 | -11.2 | 3.0 | 77.6* | -1.4 | 32.4
C=CC[C@@H](CC(=O)N(CCO)Cc1ccccc1)C(=O)N[C@@H](COC(=O)[C@@H](CC=C)Cc1ccc(F)cc1)Cc1ccccc1 | nt | nt | nt | nt | 62.7* | 12.7 | 12.2
Cc1cc(O)c(/C=N/OCc2ccc(Cl)cc2Cl)c(=O)o1 | -1.9 | -2.4 | 6.0 | 1.6 | 17.3 | -7.4 | nt
COc1ccc(Oc2ccc(/C=C/C(=O)c3ccc(O)cc3)cc2[N+](=O)[O-])cc1 | -6.6 | 1.6 | 94.0* | 2.0 | 97.5* | 9.8 | 32.8
S=C(NCc1ccccc1)Nc1ccc(Cl)cc1 | -0.6 | 4.4 | -19.1 | -2.3 | 3.5 | 1.1 | nt
CSc1ncc(C(=O)Nc2ccc(C(C)=O)cc2)c(C)n1 | 2.1 | nt | 2.9 | nt | -9.3 | -4.6 | nt
CCSCCc1nnc(NC(=O)Nc2cccc(C(F)(F)F)c2)s1 | -8.9 | 0.2 | 27.4 | 2.5 | 94.9* | 118.9* | 95.2* | FLuc counter=49.6*
CN(C)CCNC=C(C(=O)Nc1ccc(Cl)cc1Cl)C(=O)Nc1ccc(Cl)cc1Cl | -7.5 | 2.0 | 77.6* | -2.5 | 75.5* | 9.2 | 39.4
O=C1CCN(Cc2ccc(Br)cc2)CCN1[C@H](CO)Cc1ccccc1 | 17.8 | 1.6 | 1.0 | -1.5 | 21.9 | -2.3 | nt
CCS(=O)(=O)c1ccc(OC)c(N=Nc2ccc(O)c3ncccc23)c1 | -11.6 | 1.9 | -4.2 | 15.2* | 70.5* | 108.2* | 53.5* | FLuc counter=50.3*
CCN(Cc1cnn(C)c1)C(=O)CC1C(=O)NCCN1Cc1cccc(OC)c1OC (stereo not drawn) | 3.9 | -0.3 | -9.3 | 2.3 | -9.5 | -6.9 | nt
CCOc1ccccc1NC(=O)Cn1nnc(-c2ccc(OCC)c(OCC)c2)n1 | 0.8 | 5.6 | nt | 1.7 | 88.2* | nt | 7.5
Cc1ccc(CN2CCN(C(=O)CC(C)C)CC2)cc1 | -8.0 | 2.6 | -3.0 | -8.4 | 24.4 | nt | nt
c1ccc(-n2nnnc2Sc2ncnc3sc4c(c23)CCCC4)cc1 | -3.3 | 0.1 | 31.7 | -1.7 | 97.7* | 1.5 | 74.8* | FLuc counter=47.5*
O=c1c2ccccc2nc(/C=C/c2cc(Br)ccc2O)n1CCCO | 6.0 | 4.5 | 52.1 | -1.9 | 89.5* | -12.7 | 74.5* | FLuc counter=26.6
Cc1ccc(Sc2ccc(NC(=O)CCl)cc2)c(C)c1 | -44.1 | 5.3 | 40.0 | -0.1 | 65.7* | 3.2 | 9.1
COc1ccc(OCC(O)Cn2c(=N)n(CCN3CCCCC3)c3ccccc32)cc1 (stereo not drawn) | nt | -0.6 | -9.4 | -1.4 | 52.5* | 2.4 | 40.9* | FLuc counter=76.8*
SMILES | Calb FLC | PP5 inh | CSC inhib | PP1 counter | Mdm2-MdmX inh | Beta apoptosis | Mdm2 MdmX conf | others
Cc1cccc(/C=C(\c2nc3ccccc3[nH]2)S(=O)(=O)c2ccccc2)c1 | 36.1 | nt | nt | nt | nt | nt | nt
O=C1Nc2cc(C(=O)NCCN3CCCCCC3)ccc2S/C1=C\c1ccccc1 | 1.2 | 1.1 | -5.0 | 3.4 | 80.8* | 1.5 | 18.6
O=C(/C(N=Nc1cccc([N+](=O)[O-])c1)=C(/O)c1ccc(Br)cc1)C(F)(F)F | -3.0 | 1.3 | 99.0* | -3.4 | 96.1* | 105.0* | 87.9* | FLuc counter=24.9
O=C(Nc1ccc(CN2CCS(=O)(=O)CC2)cc1)c1ccc(C(F)(F)F)cc1 | 0.6 | -0.9 | -1.9 | -2.9 | 50.6* | -4.9 | 7.8
CC1CCN(Cc2c(O)ccc3c(=O)c(-c4nc5ccccc5s4)c(N)oc23)CC1 | -7.4 | -0.2 | nt | 2.9 | 50.7* | 2.1 | 21.9
Cc1c(C(=O)N2CCN(c3ccccc3)CC2)sc2ncnc(N3CCN(c4ccccn4)CC3)c12 | -8.6 | 1.5 | -5.0 | 0.6 | 29.3 | 5.2 | nt
CCOCCOC(=O)c1[nH]c2c(c1C)C(=O)CC(c1cccs1)C2 (stereo not drawn) | 6.2 | -0.3 | 56.7 | -1.4 | 53.8* | 23.6 | 61.4* | FLuc counter=91.6*
O=C1c2ccccc2NC(c2ccc(-c3cccs3)o2)N1O (stereo not drawn) | nt | 0.4 | 8.3 | -3.0 | -65.9 | 1.7 | nt
FC(F)Oc1ccc(NC(=S)NC2CCCCCCC2)cc1 | -1.2 | 4.5 | nt | 0.7 | -17.7 | 7.0 | nt
COc1cc(C=O)ccc1OS(=O)(=O)c1ccc(NC(C)=O)cc1 | -1.9 | 0.0 | -5.2 | -3.4 | -24.9 | -1.4 | nt
O=C(CN1C(=O)c2ccccc2S1(=O)=O)NCCc1ccc(F)cc1 | nt | nt | -7.2 | nt | -12.4 | -8.5 | nt
C=CC[C@@H](CC(=O)N(CCO)Cc1ccccc1)C(=O)N[C@H](COC(=O)[C@@H](CC=C)Cc1ccc(F)cc1)Cc1ccccc1 | nt | nt | -5.2 | nt | 70.2* | 6.2 | 14.3
CCN(CC(O)COc1ccc(OCC(O)CN(CC)C2CCCCC2)cc1)C1CCCCC1 (stereo not drawn) | 2.8 | -1.8 | 7.7 | -3.8 | 69.2* | 3.1 | 12.4
Cc1ccc2c(c1)C(O)(C1COC(C)(C)CC1=O)C(=O)N2C (stereo not drawn) | -44.6 | -1.1 | -1.8 | -4.0 | 8.6 | -4.0 | nt
O=C(c1cc(-c2cccc(O)c2)on1)N1CCN(C(c2ccccc2)c2ccccc2)CC1 | -2.2 | 2.0 | 144.3* | 5.4 | 50.0 | 80.8* | 12.8
O=C1N/C(=N/N=C/c2ccccc2O)SC1Cc1ccc(F)cc1 (stereo not drawn) | -10.1 | 1.3 | 49.3 | 0.0 | 70.7* | 87.4* | 53.3* | FLuc counter=9.6
O=C1NC(=Nc2ccccc2)S/C1=C\c1cccnc1 | 8.3 | -1.3 | -4.3 | -3.3 | 30.9 | nt | nt
C/C(=N\NC(=O)c1c[nH]c2ccccc12)c1ccccn1 | -30.2 | -1.0 | 20.5 | -1.0 | 39.2 | 17.0 | nt
COc1ccc(-c2csc(NC(=S)NC(=O)c3ccc4ccccc4c3)n2)cc1OC | -2.2 | -1.4 | 37.3 | -2.1 | 78.0* | 15.4 | 10.6
COc1ccc(/C(C)=N/NC(=O)c2nnn(-c3nonc3N)c2-c2cccs2)cc1OC | -9.9 | -0.9 | 6.5 | -4.0 | 59.1* | 6.1 | -7.8
O=C(CSc1nnc(Cn2nnc3ccccc32)o1)Nc1cccc(Cl)c1 | 10.6 | -0.9 | 1.8 | -2.3 | -3.5 | nt | nt
